Compounds without any hit were thinned out: in the full panel of roughly 83,000, 20% have a hit.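 Testing used 96-well plates and a 48-hour single-concentration exposure. Example: -40 means 40% of the starting cells died.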 Calls of active or inactive are those of the source. Rule for the calls: active = growth percent below 10; inactive = the rest.
What was measured:
Test in all cases: NCI-60 one-dose screen, 48 h (100 = growth as untreated, 0 = no growth, -100 = all killed)
Details in all cases: 10 µM unless noted
NCI-H23 lung = test system: NCI-H23 lung
NCI-H226 lung = test system: NCI-H226 lung
NCI-H322M lung = test system: NCI-H322M lung
HOP-62 NSCLC = test system: HOP-62 NSCLC
NCI-H460 lung = test system: NCI-H460 lung
HOP-92 NSCLC = test system: HOP-92 NSCLC
NCI-H522 lung = test system: NCI-H522 lung
A549/ATCC NSCLC = test system: A549/ATCC NSCLC
786-0 renal = test system: 786-0 renal
COLO 205 colon = test system: COLO 205 colon
DU-145 prostate = test system: DU-145 prostate
K-562 leukemia = test system: K-562 leukemia
MALME-3M melanoma = test system: MALME-3M melanoma
MDA-MB-231 breast = test system: MDA-MB-231 breast
RXF 393 renal = test system: RXF 393 renal
SF-268 CNS = test system: SF-268 CNS
SF-295 CNS = test system: SF-295 CNS
SF-539 CNS = test system: SF-539 CNS
UACC-257 melanoma = test system: UACC-257 melanoma
M14 melanoma = test system: M14 melanoma

Measured: growth

Cc1ccc(C(=O)Nc2ccc(-n3ccnc3)c(C(F)(F)F)c2)cc1C#Cc1cnc2cccnn12
active: NCI-H226 lung -52.4% | HOP-62 NSCLC -20.3% | HOP-92 NSCLC -14.1% | NCI-H522 lung -20% | K-562 leukemia 4.76% | MALME-3M melanoma -14% | MDA-MB-231 breast -15.5% | RXF 393 renal -20% | SF-539 CNS -40.9% | UACC-257 melanoma 8.92% | M14 melanoma 1.02%
inactive: NCI-H23 lung 13.3% | NCI-H322M lung 44.5% | NCI-H460 lung 18.8% | A549/ATCC NSCLC 28.8% | 786-0 renal 14% | COLO 205 colon 22.5% | DU-145 prostate 40.7% | SF-268 CNS 45.4% | SF-295 CNS 21.8%

COc1ccc(NC2=C(I)C(=O)C(C)=C(C)C2=O)cc1
inactive: NCI-H23 lung 32.2% | NCI-H226 lung 78.1% | NCI-H322M lung 95% | HOP-62 NSCLC 85.4% | NCI-H460 lung 97.9% | HOP-92 NSCLC 31.4% | NCI-H522 lung 18.5% | A549/ATCC NSCLC 83.8% | 786-0 renal 42.2% | COLO 205 colon 123% | DU-145 prostate 86.2% | MALME-3M melanoma 77.7% | RXF 393 renal 58.6% | SF-268 CNS 45.3% | SF-295 CNS 79% | M14 melanoma 96.1%
active: K-562 leukemia 1.44% | MDA-MB-231 breast -8.44% | SF-539 CNS -28.1% | UACC-257 melanoma -14.2%

C/C(=N/O)c1ccc(NC(=O)CSc2nnc(-c3ccc4nc(-c5ccc(Cl)cc5)[nH]c4c3)o2)cc1
active: NCI-H23 lung -18.9% | NCI-H522 lung -16.3% | 786-0 renal -59.9% | MALME-3M melanoma -4.58% | RXF 393 renal -40.6%
inactive: NCI-H226 lung 110% | NCI-H322M lung 55.8% | HOP-62 NSCLC 20.2% | NCI-H460 lung 12.2% | HOP-92 NSCLC 88.7% | A549/ATCC NSCLC 31.8% | COLO 205 colon 122% | DU-145 prostate 44.3% | K-562 leukemia 19.4% | MDA-MB-231 breast 36% | SF-268 CNS 70.8% | SF-295 CNS 97.6% | SF-539 CNS 43% | UACC-257 melanoma 97.4% | M14 melanoma 22.2%

COc1cc(/C=C/C(=O)c2cnn(-c3cc(=O)[nH]c4ccccc34)c2C)cc(OC)c1OC
inactive: NCI-H226 lung 21.9% | NCI-H322M lung 12.8% | HOP-92 NSCLC 23.3% | 786-0 renal 18.2% | DU-145 prostate 24.9% | MALME-3M melanoma 38.2% | SF-268 CNS 32.2% | SF-295 CNS 14.5% | UACC-257 melanoma 43.3% | M14 melanoma 19.5%
active: NCI-H23 lung 3.65% | HOP-62 NSCLC -1.9% | NCI-H460 lung 7.98% | NCI-H522 lung -18.1% | A549/ATCC NSCLC 7.4% | COLO 205 colon 4.15% | K-562 leukemia 3.19% | MDA-MB-231 breast 5.84% | RXF 393 renal -6.88% | SF-539 CNS -48%

O=C(c1ccc(Cl)cc1)C1[C@H](c2ccccc2Cl)[C@@H](c2ccccc2)NC12C(=O)Nc1ccc(Cl)cc12 (stereo not given in full)
active: NCI-H23 lung -70.1% | NCI-H226 lung -86.1% | NCI-H322M lung -22.1% | HOP-62 NSCLC -72.4% | NCI-H460 lung -69.2% | HOP-92 NSCLC -75.6% | NCI-H522 lung -50.6% | A549/ATCC NSCLC -23% | 786-0 renal -54.5% | COLO 205 colon -91.4% | DU-145 prostate -28.5% | K-562 leukemia -45.1% | MALME-3M melanoma -39.5% | MDA-MB-231 breast -96.1% | RXF 393 renal -93.1% | SF-268 CNS -36.6% | SF-295 CNS -85.9% | SF-539 CNS -78.4% | UACC-257 melanoma -15.5% | M14 melanoma -82.9%

N#Cc1ccc(C(=O)CSc2nc3c(c(Nc4ccc(S(N)(=O)=O)cc4)n2)CCC3)cc1
active: NCI-H23 lung -0.896% | HOP-62 NSCLC 1.39% | 786-0 renal -22.3% | MDA-MB-231 breast -14.3% | RXF 393 renal -18.1%
inactive: NCI-H226 lung 54.1% | NCI-H322M lung 75.3% | NCI-H460 lung 39.6% | HOP-92 NSCLC 14.1% | NCI-H522 lung 44.6% | A549/ATCC NSCLC 50% | COLO 205 colon 87.2% | DU-145 prostate 51.1% | K-562 leukemia 55.2% | MALME-3M melanoma 48.8% | SF-268 CNS 38.3% | SF-295 CNS 80.4% | SF-539 CNS 16.2% | UACC-257 melanoma 102% | M14 melanoma 78.1%
